Assays:
UniProt O54950 = assay: log2 fold change of pooled soluble protein (PISA), ligand vs vehicle (log2 ratio); higher = more thermally stabilized; conditions: ligand concentration: 20 uM; assay format: PISA pool 52.9/55.5/58.6 C
UniProt P31938 = assay: as above; conditions: ligand concentration: 20 uM; assay format: PISA pool 52.9/55.5/58.6 C
UniProt P41241 = assay: as above; conditions: ligand concentration: 20 uM; assay format: PISA pool 52.9/55.5/58.6 C
UniProt Q3UHJ0 = assay: as above; conditions: ligand concentration: 20 uM; assay format: PISA pool 52.9/55.5/58.6 C
UniProt Q5F2E8 = molecular target: T1, UniProt Q5F2E8; assay: as above; conditions: ligand concentration: 20 uM; assay format: PISA pool 52.9/55.5/58.6 C
T1 sequence (whole entry): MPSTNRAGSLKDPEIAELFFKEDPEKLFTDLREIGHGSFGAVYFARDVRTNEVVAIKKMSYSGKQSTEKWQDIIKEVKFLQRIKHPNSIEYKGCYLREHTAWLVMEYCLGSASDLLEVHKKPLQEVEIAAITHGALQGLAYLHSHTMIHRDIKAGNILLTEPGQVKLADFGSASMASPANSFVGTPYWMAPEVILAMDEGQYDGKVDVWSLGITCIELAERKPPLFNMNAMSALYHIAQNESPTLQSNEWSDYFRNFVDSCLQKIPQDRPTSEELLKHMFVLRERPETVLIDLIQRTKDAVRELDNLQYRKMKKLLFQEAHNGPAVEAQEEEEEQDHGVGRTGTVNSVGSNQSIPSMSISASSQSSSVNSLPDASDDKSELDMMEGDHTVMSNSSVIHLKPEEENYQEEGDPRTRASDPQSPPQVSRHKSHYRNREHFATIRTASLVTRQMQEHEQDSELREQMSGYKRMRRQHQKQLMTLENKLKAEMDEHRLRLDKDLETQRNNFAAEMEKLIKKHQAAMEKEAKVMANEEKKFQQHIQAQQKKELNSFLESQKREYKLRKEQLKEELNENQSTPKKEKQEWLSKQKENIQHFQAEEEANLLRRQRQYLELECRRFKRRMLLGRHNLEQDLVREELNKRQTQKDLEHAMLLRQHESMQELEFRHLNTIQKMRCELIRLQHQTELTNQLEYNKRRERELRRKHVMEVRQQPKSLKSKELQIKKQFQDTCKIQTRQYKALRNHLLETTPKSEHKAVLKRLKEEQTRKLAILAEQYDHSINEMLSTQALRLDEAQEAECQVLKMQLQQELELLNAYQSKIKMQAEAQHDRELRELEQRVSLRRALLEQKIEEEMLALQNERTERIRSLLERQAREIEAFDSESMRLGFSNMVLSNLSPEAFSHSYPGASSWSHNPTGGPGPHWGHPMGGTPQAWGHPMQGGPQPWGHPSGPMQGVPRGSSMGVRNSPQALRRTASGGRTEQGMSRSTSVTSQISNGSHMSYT

UniProt Q63932 = assay: as above; conditions: ligand concentration: 20 uM; assay format: PISA pool 52.9/55.5/58.6 C
UniProt Q64464 = molecular target: T2, UniProt Q64464; assay: as above; conditions: ligand concentration: 20 uM; assay format: PISA pool 52.9/55.5/58.6 C
T2 sequence (whole entry): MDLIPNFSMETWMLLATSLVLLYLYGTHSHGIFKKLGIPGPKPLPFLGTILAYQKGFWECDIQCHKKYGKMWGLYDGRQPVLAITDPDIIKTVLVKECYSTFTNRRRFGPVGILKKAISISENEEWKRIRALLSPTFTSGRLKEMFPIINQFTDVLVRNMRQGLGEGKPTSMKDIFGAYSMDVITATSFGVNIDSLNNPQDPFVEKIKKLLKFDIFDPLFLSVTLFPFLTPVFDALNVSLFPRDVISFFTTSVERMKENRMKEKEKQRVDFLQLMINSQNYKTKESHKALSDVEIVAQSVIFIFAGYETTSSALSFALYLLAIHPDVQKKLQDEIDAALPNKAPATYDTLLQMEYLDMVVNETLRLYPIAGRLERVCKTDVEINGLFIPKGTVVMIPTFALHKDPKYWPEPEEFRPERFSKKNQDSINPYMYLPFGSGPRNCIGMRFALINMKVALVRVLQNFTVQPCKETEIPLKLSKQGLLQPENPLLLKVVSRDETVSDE

UniProt Q6PIU9 = molecular target: T3, UniProt Q6PIU9; assay: as above; conditions: ligand concentration: 20 uM; assay format: PISA pool 52.9/55.5/58.6 C
T3 sequence (whole entry): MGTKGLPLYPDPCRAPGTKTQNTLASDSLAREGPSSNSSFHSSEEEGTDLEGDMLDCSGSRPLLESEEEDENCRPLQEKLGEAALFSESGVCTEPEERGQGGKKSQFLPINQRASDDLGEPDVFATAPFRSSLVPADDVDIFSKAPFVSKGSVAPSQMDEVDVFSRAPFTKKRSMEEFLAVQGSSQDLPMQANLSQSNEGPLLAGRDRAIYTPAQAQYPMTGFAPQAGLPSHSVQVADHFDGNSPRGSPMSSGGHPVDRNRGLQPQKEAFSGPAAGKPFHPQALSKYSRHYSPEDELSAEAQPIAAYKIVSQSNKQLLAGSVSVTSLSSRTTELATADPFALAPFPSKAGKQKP

UniProt Q8BRK8 = assay: as above; conditions: ligand concentration: 20 uM; assay format: PISA pool 52.9/55.5/58.6 C
UniProt Q8BTW9 = assay: as above; conditions: ligand concentration: 20 uM; assay format: PISA pool 52.9/55.5/58.6 C
UniProt Q8BYY4 = molecular target: T4, UniProt Q8BYY4; assay: as above; conditions: ligand concentration: 20 uM; assay format: PISA pool 52.9/55.5/58.6 C
T4 sequence (whole entry): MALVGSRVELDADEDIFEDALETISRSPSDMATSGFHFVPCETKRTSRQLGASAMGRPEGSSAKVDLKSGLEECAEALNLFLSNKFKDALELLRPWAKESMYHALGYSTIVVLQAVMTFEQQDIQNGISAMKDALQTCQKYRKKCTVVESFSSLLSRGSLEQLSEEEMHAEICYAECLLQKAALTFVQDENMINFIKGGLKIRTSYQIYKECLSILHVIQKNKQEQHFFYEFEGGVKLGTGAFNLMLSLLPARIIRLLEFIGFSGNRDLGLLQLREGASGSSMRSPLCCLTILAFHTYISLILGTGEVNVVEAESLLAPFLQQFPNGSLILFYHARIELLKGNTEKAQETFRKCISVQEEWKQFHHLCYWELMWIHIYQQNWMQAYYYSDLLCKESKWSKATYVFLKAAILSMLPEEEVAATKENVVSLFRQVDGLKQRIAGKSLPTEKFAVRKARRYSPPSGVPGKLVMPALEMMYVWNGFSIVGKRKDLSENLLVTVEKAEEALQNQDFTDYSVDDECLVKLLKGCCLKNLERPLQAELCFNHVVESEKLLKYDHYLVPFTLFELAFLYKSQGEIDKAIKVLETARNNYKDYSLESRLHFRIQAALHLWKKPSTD

UniProt Q9EQ20 = assay: as above; conditions: ligand concentration: 20 uM; assay format: PISA pool 52.9/55.5/58.6 C
UniProt Q9JI10 = molecular target: T5, UniProt Q9JI10; assay: as above; conditions: ligand concentration: 20 uM; assay format: PISA pool 52.9/55.5/58.6 C
T5 sequence (whole entry): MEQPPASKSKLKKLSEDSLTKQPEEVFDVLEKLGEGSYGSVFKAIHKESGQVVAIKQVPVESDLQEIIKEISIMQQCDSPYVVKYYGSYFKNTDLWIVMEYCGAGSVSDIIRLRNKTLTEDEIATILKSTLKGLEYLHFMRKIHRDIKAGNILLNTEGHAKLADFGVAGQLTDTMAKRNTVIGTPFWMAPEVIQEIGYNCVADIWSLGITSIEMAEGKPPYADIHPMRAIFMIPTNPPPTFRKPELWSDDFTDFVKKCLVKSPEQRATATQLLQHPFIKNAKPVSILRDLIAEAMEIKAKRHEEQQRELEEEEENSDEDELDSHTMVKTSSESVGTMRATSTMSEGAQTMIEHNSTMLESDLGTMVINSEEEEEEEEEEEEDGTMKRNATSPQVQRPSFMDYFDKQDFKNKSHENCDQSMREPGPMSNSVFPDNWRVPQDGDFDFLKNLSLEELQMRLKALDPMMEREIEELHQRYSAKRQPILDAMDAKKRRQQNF

UniProt Q9R092 = molecular target: T6, UniProt Q9R092; assay: as above; conditions: ligand concentration: 20 uM; assay format: PISA pool 52.9/55.5/58.6 C
T6 sequence (whole entry): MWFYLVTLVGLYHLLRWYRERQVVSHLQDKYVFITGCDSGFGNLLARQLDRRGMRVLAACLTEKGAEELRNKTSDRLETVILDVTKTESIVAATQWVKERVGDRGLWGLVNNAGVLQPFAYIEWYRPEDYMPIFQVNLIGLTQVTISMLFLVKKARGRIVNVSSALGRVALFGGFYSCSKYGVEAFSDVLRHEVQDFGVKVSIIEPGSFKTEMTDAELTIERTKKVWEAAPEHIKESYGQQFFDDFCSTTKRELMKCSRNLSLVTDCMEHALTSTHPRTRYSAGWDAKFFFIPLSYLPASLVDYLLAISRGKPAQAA

UniProt Q9R257 = molecular target: T7, UniProt Q9R257; assay: as above; conditions: ligand concentration: 20 uM; assay format: PISA pool 52.9/55.5/58.6 C
T7 sequence (whole entry): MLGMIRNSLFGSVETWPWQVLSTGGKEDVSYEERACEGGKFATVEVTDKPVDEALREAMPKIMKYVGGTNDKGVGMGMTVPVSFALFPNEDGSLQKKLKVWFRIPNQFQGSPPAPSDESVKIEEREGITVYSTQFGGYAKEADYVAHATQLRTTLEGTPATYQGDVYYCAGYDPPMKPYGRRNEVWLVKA

UniProt P0AEX5 = molecular target: T8, UniProt P0AEX5; assay: log2 fold change of tryptic peptide abundance, ligand vs vehicle (limited proteolysis) (log2 ratio); higher = more trypsin-susceptible (destabilized); conditions: peptide sequence: EAVMDSVVR; peptide start residue: 177; ligand concentration: 5 mM; sample: E. coli desalted lysate; replicate design: treated before aliquoting
T8 sequence (whole entry): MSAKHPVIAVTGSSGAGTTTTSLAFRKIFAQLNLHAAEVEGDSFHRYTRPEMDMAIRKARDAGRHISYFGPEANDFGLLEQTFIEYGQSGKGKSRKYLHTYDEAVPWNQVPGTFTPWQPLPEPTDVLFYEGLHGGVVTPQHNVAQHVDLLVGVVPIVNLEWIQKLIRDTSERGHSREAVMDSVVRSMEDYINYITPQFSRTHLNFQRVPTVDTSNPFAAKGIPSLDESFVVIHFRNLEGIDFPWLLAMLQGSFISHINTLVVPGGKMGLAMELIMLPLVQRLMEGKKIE
Description: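 HT-PELSA: desalted E. coli K-12 BW25113 lysate (with 12 mM MgCl2) incubated with 5 mM ATP (pH 7) or water for 30 min at 25 C, then a 4 min trypsin pulse at 22 C. Peptides were quantified by DIA-MS (4 replicates). Value is the peptide log2 fold change (treated/control); negative = stabilized. Scale: negative = ligand-stabilized region.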
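For log2 fold change of tryptic peptide abundance, ligand vs vehicle (limited proteolysis) in this document: lysate desalted by size exclusion to strip endogenous ATP, peptide intensities built from DIA-NN precursor signals, and peptides missing any value discarded before comparison.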

UniProt Q8BRK8, sequence (Q8BRK8 whole entry): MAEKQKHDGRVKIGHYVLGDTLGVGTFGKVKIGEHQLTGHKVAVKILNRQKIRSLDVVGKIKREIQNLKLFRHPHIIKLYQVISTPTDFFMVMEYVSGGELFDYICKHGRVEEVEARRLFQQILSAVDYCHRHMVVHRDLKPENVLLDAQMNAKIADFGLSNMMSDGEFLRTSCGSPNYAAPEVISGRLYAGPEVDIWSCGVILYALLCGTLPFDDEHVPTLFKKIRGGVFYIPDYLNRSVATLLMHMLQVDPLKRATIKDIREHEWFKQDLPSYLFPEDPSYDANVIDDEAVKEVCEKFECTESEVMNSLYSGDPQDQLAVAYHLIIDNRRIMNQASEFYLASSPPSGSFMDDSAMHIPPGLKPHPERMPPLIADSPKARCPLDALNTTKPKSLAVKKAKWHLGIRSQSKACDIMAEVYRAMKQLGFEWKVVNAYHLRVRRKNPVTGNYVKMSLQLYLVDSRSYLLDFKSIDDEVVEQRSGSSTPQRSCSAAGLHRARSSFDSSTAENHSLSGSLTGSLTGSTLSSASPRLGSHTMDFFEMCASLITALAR
UniProt Q63932, sequence (Q63932 whole entry): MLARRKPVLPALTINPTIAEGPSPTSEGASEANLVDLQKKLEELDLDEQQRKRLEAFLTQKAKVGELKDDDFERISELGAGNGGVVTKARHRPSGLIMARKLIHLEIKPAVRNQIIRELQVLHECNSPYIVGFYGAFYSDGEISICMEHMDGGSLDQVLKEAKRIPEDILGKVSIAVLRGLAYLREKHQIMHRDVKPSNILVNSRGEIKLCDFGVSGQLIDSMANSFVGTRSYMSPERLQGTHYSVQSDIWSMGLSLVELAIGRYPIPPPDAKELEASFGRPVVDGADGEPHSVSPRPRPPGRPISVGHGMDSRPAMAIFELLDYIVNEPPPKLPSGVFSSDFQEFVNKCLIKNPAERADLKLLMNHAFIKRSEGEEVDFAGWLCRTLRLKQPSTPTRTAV
UniProt Q9EQ20, sequence (Q9EQ20 whole entry): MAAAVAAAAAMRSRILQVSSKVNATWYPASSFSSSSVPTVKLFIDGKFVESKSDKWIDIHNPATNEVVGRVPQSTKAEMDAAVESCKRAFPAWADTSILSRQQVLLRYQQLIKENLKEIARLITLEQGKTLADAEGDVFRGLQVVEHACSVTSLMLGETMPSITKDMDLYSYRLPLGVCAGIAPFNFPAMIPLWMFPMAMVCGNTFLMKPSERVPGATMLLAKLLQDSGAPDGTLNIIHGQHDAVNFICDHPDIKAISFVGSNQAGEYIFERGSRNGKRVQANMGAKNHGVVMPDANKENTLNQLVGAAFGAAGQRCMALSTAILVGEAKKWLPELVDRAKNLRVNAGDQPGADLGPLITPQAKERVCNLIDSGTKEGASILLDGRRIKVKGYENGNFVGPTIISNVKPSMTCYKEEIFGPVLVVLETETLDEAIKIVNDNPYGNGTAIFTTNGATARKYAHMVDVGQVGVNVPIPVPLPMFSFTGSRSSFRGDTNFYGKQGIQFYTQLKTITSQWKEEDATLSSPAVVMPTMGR
UniProt O54950, sequence (O54950 whole entry): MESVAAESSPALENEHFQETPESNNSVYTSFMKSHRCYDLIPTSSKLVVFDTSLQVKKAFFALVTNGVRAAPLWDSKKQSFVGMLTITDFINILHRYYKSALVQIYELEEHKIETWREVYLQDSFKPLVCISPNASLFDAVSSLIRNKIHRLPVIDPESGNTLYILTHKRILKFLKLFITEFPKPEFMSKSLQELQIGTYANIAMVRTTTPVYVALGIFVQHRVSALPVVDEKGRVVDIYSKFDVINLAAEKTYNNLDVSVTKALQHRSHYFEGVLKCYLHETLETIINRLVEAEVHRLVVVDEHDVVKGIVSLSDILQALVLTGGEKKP
UniProt P41241, sequence (P41241 whole entry): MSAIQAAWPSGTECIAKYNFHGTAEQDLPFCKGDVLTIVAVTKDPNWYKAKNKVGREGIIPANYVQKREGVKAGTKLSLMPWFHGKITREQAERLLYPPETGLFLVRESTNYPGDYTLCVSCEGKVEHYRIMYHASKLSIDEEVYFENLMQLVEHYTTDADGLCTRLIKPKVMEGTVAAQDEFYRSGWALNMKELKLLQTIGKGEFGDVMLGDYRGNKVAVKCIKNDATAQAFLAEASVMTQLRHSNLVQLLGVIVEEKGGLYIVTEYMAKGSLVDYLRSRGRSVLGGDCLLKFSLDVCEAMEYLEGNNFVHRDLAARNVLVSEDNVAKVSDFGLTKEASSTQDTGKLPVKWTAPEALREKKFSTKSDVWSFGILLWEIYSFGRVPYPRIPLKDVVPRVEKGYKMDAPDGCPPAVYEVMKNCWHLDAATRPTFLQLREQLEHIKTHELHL
UniProt P31938, sequence (P31938 whole entry): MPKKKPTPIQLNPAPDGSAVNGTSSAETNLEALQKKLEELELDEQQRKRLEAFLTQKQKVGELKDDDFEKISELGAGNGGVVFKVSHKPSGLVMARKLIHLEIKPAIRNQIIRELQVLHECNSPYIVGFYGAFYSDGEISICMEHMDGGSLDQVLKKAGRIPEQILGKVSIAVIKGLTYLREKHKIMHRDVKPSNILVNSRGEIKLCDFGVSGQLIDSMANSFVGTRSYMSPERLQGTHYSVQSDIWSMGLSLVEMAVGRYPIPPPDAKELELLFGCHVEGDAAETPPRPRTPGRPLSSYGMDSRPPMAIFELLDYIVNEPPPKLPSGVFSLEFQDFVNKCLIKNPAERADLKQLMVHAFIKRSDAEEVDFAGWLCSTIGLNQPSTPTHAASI
UniProt Q3UHJ0, sequence (Q3UHJ0 whole entry, looked up): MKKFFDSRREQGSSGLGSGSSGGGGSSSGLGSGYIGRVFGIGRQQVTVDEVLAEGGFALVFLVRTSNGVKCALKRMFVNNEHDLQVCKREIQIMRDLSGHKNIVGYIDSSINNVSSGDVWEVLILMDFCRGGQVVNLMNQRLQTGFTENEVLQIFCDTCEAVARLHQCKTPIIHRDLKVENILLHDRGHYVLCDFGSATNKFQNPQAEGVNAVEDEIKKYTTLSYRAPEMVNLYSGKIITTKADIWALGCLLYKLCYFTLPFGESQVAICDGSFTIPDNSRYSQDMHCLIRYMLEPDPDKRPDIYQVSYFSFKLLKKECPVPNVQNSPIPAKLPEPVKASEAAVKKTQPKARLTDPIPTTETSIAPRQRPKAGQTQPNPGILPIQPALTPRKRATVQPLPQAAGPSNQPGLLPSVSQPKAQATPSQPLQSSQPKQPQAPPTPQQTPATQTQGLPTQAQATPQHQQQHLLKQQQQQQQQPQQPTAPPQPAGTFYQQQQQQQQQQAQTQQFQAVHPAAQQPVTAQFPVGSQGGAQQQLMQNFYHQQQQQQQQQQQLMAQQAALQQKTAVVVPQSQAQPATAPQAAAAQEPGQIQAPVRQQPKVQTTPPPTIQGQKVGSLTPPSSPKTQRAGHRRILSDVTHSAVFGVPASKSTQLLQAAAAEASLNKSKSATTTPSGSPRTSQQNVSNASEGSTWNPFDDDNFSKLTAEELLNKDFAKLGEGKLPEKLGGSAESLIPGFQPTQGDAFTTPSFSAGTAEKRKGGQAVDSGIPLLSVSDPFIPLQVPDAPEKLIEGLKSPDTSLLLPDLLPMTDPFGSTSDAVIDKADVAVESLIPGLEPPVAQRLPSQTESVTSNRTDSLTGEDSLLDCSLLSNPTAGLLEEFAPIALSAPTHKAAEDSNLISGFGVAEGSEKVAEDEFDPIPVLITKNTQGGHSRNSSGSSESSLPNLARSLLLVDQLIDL
UniProt Q8BTW9, sequence (Q8BTW9 whole entry): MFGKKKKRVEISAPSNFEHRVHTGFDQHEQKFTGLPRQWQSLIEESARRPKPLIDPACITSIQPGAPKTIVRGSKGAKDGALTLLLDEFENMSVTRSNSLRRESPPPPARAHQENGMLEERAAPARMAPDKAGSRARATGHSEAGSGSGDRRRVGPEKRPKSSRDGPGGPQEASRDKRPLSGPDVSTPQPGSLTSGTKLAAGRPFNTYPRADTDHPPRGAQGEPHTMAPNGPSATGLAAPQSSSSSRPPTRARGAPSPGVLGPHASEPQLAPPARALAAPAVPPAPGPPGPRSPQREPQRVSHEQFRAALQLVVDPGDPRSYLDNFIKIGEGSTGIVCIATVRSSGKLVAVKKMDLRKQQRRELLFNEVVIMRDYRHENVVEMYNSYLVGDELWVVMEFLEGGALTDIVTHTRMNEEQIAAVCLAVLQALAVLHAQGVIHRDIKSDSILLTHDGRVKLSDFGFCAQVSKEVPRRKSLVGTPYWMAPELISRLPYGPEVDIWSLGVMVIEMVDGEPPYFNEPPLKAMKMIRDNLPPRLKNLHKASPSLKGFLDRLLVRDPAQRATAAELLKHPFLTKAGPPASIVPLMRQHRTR

Row | SMILES | log2 fold change of pooled soluble protein (UniProt O54950) | log2 fold change of pooled soluble protein (UniProt P31938) | log2 fold change of pooled soluble protein (UniProt P41241) | log2 fold change of pooled soluble protein (UniProt Q3UHJ0) | log2 fold change of pooled soluble protein (UniProt Q5F2E8) | log2 fold change of pooled soluble protein (UniProt Q63932) | log2 fold change of pooled soluble protein (UniProt Q64464) | log2 fold change of pooled soluble protein (UniProt Q6PIU9) | log2 fold change of pooled soluble protein (UniProt Q8BRK8) | log2 fold change of pooled soluble protein (UniProt Q8BTW9) | log2 fold change of pooled soluble protein (UniProt Q8BYY4) | log2 fold change of pooled soluble protein (UniProt Q9EQ20) | log2 fold change of pooled soluble protein (UniProt Q9JI10) | log2 fold change of pooled soluble protein (UniProt Q9R092) | log2 fold change of pooled soluble protein (UniProt Q9R257) | log2 fold change (UniProt P0AEX5)
1 | CN[C@@H]1C[C@H]2O[C@@](C)([C@@H]1OC)n1c3ccccc3c3c4c(c5c6ccccc6n2c5c31)C(=O)NC4 [staurosporine] | 0.645 | 2.14 | 1.02 | 1.91 | 1.2 | 2.18 | 0.447 | 0.619 | 0.661 | 1.36 | 0.552 | 0.615 | 1.77 | 0.855 | 0.471 | 
2 | Nc1ncnc2c1ncn2[C@@H]1O[C@H](COP(=O)(O)OP(=O)(O)OP(=O)(O)O)[C@@H](O)[C@H]1O [adenosine 5'-triphosphate] |  |  |  |  |  |  |  |  |  |  |  |  |  |  |  | 0.659

— the supplement of paper PMC12819154, “High-throughput peptide-centric local stability assay extends protein–ligand identification to membrane proteins, tissues and bacteria” (Nature Structural & Molecular Biology, 2025)
